According to PMC4336329 (PLoS ONE, 2015):
The campaign covered roughly 310,000 compounds. About 14,000 (4.5%) showed an effect of 50% or more. The effect is printed as a negative number. The sample holds strong results, similar compounds and a random draw of the others, so the mix is not that of the screen.

Each compound was assayed against human ether-à-go-go-related gene (hERG) potassium channel (human, UniProt Q12809) (assay: primary screen, population patch clamp on CHO cells stably expressing hERG; higher = less effect of the substance).
human ether-à-go-go-related gene (hERG) potassium channel, sequence (Q12809 whole entry, looked up): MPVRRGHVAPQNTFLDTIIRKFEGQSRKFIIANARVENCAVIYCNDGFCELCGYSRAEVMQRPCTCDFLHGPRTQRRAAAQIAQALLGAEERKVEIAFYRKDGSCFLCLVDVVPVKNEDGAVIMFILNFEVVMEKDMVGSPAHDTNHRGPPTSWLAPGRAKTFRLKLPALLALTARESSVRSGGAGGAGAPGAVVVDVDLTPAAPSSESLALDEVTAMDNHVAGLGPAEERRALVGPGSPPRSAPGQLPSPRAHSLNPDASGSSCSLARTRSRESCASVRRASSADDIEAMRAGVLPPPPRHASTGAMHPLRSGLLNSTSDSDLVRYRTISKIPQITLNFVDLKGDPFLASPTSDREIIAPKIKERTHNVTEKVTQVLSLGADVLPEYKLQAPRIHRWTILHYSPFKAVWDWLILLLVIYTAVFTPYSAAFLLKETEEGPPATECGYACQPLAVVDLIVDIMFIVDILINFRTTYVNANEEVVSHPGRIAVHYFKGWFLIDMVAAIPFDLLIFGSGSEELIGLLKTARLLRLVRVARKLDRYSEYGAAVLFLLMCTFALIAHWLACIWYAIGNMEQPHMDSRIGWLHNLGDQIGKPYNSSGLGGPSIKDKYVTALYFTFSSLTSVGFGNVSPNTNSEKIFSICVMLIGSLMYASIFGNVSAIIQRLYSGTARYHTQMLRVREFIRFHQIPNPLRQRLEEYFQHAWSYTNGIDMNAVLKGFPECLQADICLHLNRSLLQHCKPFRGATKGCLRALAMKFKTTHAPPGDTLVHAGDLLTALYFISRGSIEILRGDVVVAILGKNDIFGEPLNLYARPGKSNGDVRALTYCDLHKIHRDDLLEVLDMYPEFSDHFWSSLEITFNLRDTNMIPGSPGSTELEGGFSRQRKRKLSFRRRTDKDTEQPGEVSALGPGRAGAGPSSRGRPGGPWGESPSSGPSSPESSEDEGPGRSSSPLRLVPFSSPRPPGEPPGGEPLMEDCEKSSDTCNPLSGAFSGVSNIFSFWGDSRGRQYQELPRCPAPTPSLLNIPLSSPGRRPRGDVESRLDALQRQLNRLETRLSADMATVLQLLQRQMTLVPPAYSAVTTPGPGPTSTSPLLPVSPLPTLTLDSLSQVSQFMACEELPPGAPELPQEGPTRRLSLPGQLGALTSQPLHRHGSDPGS
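Note: peak tail current of the secondary pulse compared with the same well before compound.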

Row | SMILES | hERG current change (%, negative = inhibition) at 10uM [%]
1 | Cc1cc(Nc2ccc3c(c2)OCCO3)n2nc(C)nc2n1 | -9.32
2 | CCOc1cc(N2CCOCC2)c(OCC)cc1NC(=O)CN1CCN(Cc2ccc3c(c2)OCO3)CC1.Cl | -55.8
3 | O=C(c1ccc(C#Cc2ccccc2)o1)N1CCN(c2ccccn2)CC1 | -6.76
4 | O=C(NCCOc1ccccc1)c1cncc(Br)c1 | -26.8
5 | CCOC(=O)c1cnn(-c2cc(Oc3ccccc3C)ncn2)c1N | 14.4
6 | O=C1CC(N2CCN(c3ccccn3)CC2)C(=O)N1c1ccc(Cl)cc1 (centres unmarked) | 4.46
7 | O=S(=O)(Nc1c(F)cccc1F)c1ccc2c(c1)OCCO2 | 9.82
8 | COc1ccc(C(=O)Nc2ccc(SC(F)F)cc2)cc1 | -2.14
9 | COc1ccc(NC(=O)CCC(=O)c2ccc(C(C)C)cc2)cc1 | 27.7
10 | COc1ccc(OCC(O)Cn2c(Nc3ccccc3)nc3c2c(=O)n(C)c(=O)n3C)cc1 (centres unmarked) | 2.94
11 | Cc1onc(-c2ccccc2Cl)c1C(=O)Nc1ccc(S(=O)(=O)NCC2CCCO2)cc1 (centres unmarked) | -10.5
12 | Nc1c(C(=O)c2ccccc2)sc2nsc(SCCN3CCCC3)c12 | -38.2
13 | CCOn1c(=O)c(=O)n(OC)c2ccccc21 | -6.73
14 | COc1ccc(C(=O)NC2CCN(CC(=O)NCc3cccc(OC)c3)CC2)cc1 | -19.9
15 | CCc1ccccc1NC(=O)CN1CCN(CC(=O)Nc2ccc(-c3ccccc3)cc2)CC1 | -53.3
16 | NS(=O)(=O)c1ccc(Nc2ccc3nonc3c2[N+](=O)[O-])cc1 | 9.07
17 | O=C(NCc1cccs1)C(=O)NCC1OCCCN1S(=O)(=O)c1cccs1 (centres unmarked) | -15.3
18 | NC(=O)COc1ccc2oc(=O)cc(-c3cc4ccccc4o3)c2c1 | 7.27
19 | COc1ccc(NC(=O)Nc2nnc(-c3ccccc3SCc3ccccc3)s2)cc1 | 13.6
20 | Cc1ccc(NC(=O)c2ccc(N3CCCC3=O)cc2)cc1S(=O)(=O)N1CCCCC1 | -3.33
21 | CCCC(=O)OC(C(=O)Nc1cc(C(F)(F)F)ccc1Cl)c1ccccc1 (centres unmarked) | -9.58
22 | CC(CNc1ccc([N+](=O)[O-])cc1)NC(=O)c1ccccc1Br (centres unmarked) | -50.6
23 | O=C(O)/C=C\C(=O)O.OCCN1CCN(C2CCC(c3ccc(F)cc3)c3ccc(F)cc32)CC1 (centres unmarked) | -44.5

Row | SMILES | hERG current change (%, negative = inhibition) at 10uM [%]
24 | CCC(=NC1CCN(Cc2ccccc2)CC1)c1c(O)[nH]c(=O)[nH]c1=O | -52.4
25 | COc1ccc2occ(C(=O)c3ccccc3)c2c1 | -15.3
26 | Brc1ccc(-c2c[n+]3c(n2-c2ccccc2)SCC3)cc1.[Br-] | -49.4
27 | COc1ccc(CNS(=O)(=O)c2ccc(-n3cnnn3)c(C)c2)cc1 | -15.3
28 | C[C@H]1CN=C(N(C)C)N1CCc1ccccc1 | 6.72
29 | CC(C)(C)n1nc2c(c1NC(=O)c1ccc(F)c(F)c1)CS(=O)(=O)C2 | 3.79
30 | O=C(CSc1nc2scc(-c3ccccc3)c2c(=O)[nH]1)NCCc1ccccc1 | -1.09
31 | Cc1cc(C)n(CC(O)CN(c2ccccc2)S(=O)(=O)c2ccccc2)n1 (centres unmarked) | 7.17
32 | Cc1cccn2c(=O)c3cc(C(=O)NCc4cccnc4)c(=N)n(C(C)C)c3nc12 | -69.4
33 | O=C(CSc1nnnn1-c1ccc(O)cc1)Nc1ccc(N2CCOCC2)c(Cl)c1 | -1.58
34 | Cc1ccc(S(=O)(=O)CCC(=O)OCC(=O)N2CC(=O)Nc3ccccc32)cc1 | -22.1
35 | Oc1ccccc1C1=Nc2ncnn2C(c2ccc(F)cc2)C1 (centres unmarked) | -80.8
36 | O=C(NCC(O)c1ccccc1)c1ccc(Cl)c(S(=O)(=O)N2CCCCC2)c1 (centres unmarked) | 8.95
37 | CCC(C)NS(=O)(=O)c1ccc(NC(=O)c2ccc([N+](=O)[O-])cc2Cl)cc1 (centres unmarked) | -88.7
38 | Cc1ccc(-n2c(CSc3nc(C)cc(C)n3)nnc2SCC(=O)NCc2ccco2)cc1 | -38.7
39 | Cc1ccc(CNc2nc(-c3cccnc3)nc3ccccc23)cc1 | 8.72
40 | COc1ccccc1-c1noc(-c2ccccc2C(=O)Nc2ccccc2)n1 | 13.9
41 | N=c1c(C(=O)NC2CCCCC2)cc2c(=O)n3ccccc3nc2n1Cc1ccco1 | -77
42 | CCOC(=O)c1cc2c(=O)n3ccccc3nc2n(CCCOC)c1=NC(=O)c1ccncc1 | -87.3
43 | COc1ccc(S(=O)(=O)N(CC(=O)NCc2cccnc2)c2ccc(C)cc2)cc1OC | -10
44 | CCOc1nc(Nc2ccccc2)nc(OCC)n1 | -21.7
45 | C/C(=N/Nc1ccc(F)cc1)c1ccc(Cl)s1 | 8.69
46 | COc1ccc(-c2coc3c(CN4CCOCC4)c(O)ccc3c2=O)cc1 | -21.1

Row | SMILES | hERG current change (%, negative = inhibition) at 10uM [%]
47 | CCOc1cc(C(=O)N/N=C(\C)Cc2ccc(OC)cc2)cc(OCC)c1OCC | -3.15
48 | O=C(Nc1ccccc1)NC1CCCCNC1=O (centres unmarked) | 21.4
49 | Cc1ccc(C)n1NC(=O)c1cccs1 | 9.98
50 | COC(=O)CC1c2cc(OC)c(OC)cc2CC(=O)c2cc(OC)c(OC)cc21 (centres unmarked) | 6.73
51 | COc1cc(C(=O)N(CCc2ccccc2)C2=CC3CCC(C2)N3C)cc(OC)c1OC.Cl.O (centres unmarked) | -29.2
52 | CCOC(=O)c1c(C)[nH]c(C(=O)OCC(=O)Nc2ccc(Cl)cn2)c1C | 6.52
53 | Cc1cc(C)c(OCCN2CCCC2)c(Cl)c1 | -42.1
54 | COc1ccccc1C(=O)NC(C)c1ccc(-n2ccnc2)cc1 (centres unmarked) | -52.6
55 | CN1CCC(N(C)C(=O)c2sc3cc(F)ccc3c2Cl)CC1 | -47.9
56 | CCC(=O)NC1CC2CCCC(C1)N2Cc1ccc(C)cc1 (centres unmarked) | -37.4
57 | c1ccc(CCC2CCCCN2Cc2cn[nH]c2-c2cc3ccccc3o2)nc1 (centres unmarked) | -74.9
58 | O=C(COC(=O)c1cccnc1)c1ccc(Cl)cc1 | 4.51
59 | Cc1ccccc1NC(=O)CN1C(=O)CSc2ccccc21 | 17.3
60 | CCN1C(=NCc2cccc(Cl)c2)N[C@@H](c2cccc(F)c2)C(C(=O)OC)=C1C | -41.4
61 | O=C1CC(NS(=O)(=O)c2cc(F)ccc2F)CN1c1ccc2c(c1)OCCO2 (centres unmarked) | -4.13
62 | COC(=O)CSc1ncnc2c1sc1nc(-c3ccco3)c3c(c12)CC(C)(C)OC3 | 3.01
63 | CNc1c([N+](=O)[O-])cnn1-c1ccc(C)cc1 | -2.24
64 | O=C(COC(=O)c1cc(=O)c2ccccc2o1)NCC1CCCCC1 | 6.26
65 | COc1ccc(CCNC(=O)Cn2cccc2C(=O)c2ccccc2C)cc1OC | -16.3
66 | COc1cc2nc(Nc3ccc(C)c(Cl)c3)nc(N)c2cc1OC.Cl | 4.1
67 | Cc1ccc(N(Cc2ccccc2)C(=O)c2cc(S(=O)(=O)N3CCOCC3)ccc2N2CCCC2)cc1 | 5.59
68 | CCCCCCN1CC(=O)N2Cc3[nH]c4ccccc4c3C[C@H]2C1=O | -9.11
69 | O=C1OCCC1Sc1nnc(-c2cccs2)n1Cc1ccccc1 (centres unmarked) | -29.5

Row | SMILES | hERG current change (%, negative = inhibition) at 10uM [%]
70 | CN1CCN(CCCNCc2cn(CCC#N)c3ccccc23)CC1.O=C(O)C(=O)O | 9.43
71 | CCn1c(=O)c2sccc2n2c(CCCC(=O)NC3CCN(Cc4ccccc4)CC3)nnc12 | -6.43
72 | Cn1c(=O)c2c(nc(CN3CCN(c4cccc(Cl)c4)CC3)n2CCc2ccccc2)n(C)c1=O | -20.1
73 | COC(=O)c1c(NC(=O)c2cccc(S(=O)(=O)N3CCN(C)CC3)c2)sc(C)c1C | 13.4
74 | COc1cccc(CNc2nc3ccccc3n2CCN2CCCCC2)c1OC | -63.6
75 | CC1CCC(C(C)C)C(OC(=O)Cn2c(-c3ccccc3)[n+](C)c3ccccc32)C1.[Cl-] (centres unmarked) | -77.3
76 | COC(=O)c1[nH]c2ccccc2c1NC(=O)CN1CCN(C(=O)c2ccco2)CC1 | -32.8
77 | COc1cccc(CN(C)C(=O)c2ccc3nccnc3c2)c1 | -6.89
78 | COc1ccc(CN(CC(=O)NC2CCCC2)C(=O)c2ccc(-c3ccccc3)[nH]2)cc1 | -19.9
79 | CC1CC(=O)N(CC(=O)Nc2cccc(F)c2)c2ccccc2S1(=O)=O (centres unmarked) | -4.3
80 | CCOC(=O)c1cc2occc2n1CC(=O)N1CCOCC1 | 6.95
81 | COC(=O)C1C(O)CCC2CN3CCc4c([nH]c5ccccc45)C3CC21 (centres unmarked) | -21.1
82 | NS(=O)(=O)c1ccc(NC(=O)c2c(Cl)cccc2Cl)cc1 | 9.38
83 | O=C(NCCc1ccccc1)c1ccc2nc3cc(Cl)ccc3c(=O)n2c1 | 14.1
84 | COc1cc(OC)cc(C(=O)NCCCN2CCN(CCCNC(=O)c3cc(OC)cc(OC)c3)CC2)c1 | -48.8
85 | C/C(=N\NC(=O)c1cccc(S(=O)(=O)N2CCOCC2)c1)c1ccc(C)cc1 | -3.88
86 | CC(=O)c1ccc(N2CCN(CC3CCCCC3)CC2)cc1 | -24
87 | O=C(CSc1ccc2nnc(-c3cccc(F)c3)n2n1)NCc1ccco1 | -65.5
88 | CCN(CC)S(=O)(=O)c1ccc(NCCCn2ccnc2)c([N+](=O)[O-])c1 | -57.2
89 | Cc1ccc(S(=O)(=O)Nc2c(C(=O)O)[nH]c3ccccc23)c(C)c1 | 8.39
